A word on the inhibition: it is the relative decrease from the control value, in per cent.

Among all 6,200 compounds or so, about 2,900 (47%) were called active. No stated cut-off is given here; in the data, active means inhibition above about 50%; inactive means the rest. So high a share suggests a set chosen from earlier hits. This is one part of the list.

The assay can be described thus: Mycobacterium tuberculosis growth inhibition, primary screen (AID 1259343). The following applies: inhibition: at 10 µM, stronger effect = higher value; outcome: 10 uM.
Regarding `COc1ccc(NC(=O)CCc2ccccc2C#N)cc1`, the inhibition was 27.5% (inactive).

Take `Cc1cc(=O)[nH]c(-n2nc(C)cc2NC(=O)c2cccc3ccccc23)n1`: the inhibition is 101% (active).

`COc1ccc2cc(C3CN(Cc4noc(C5CC5)n4)CCO3)ccc2c1` (centres undefined): the inhibition is 23.6% (inactive).

As for `CC(C)(C)c1csc(NC(=O)C23CC4CC(CC(C4)C2)C3)n1`, the inhibition is 61.1% (active).

Consider `N#CC(Cc1ccccc1)NC(=O)/C=C/c1ccccc1Br` (centres undefined), for which the inhibition is 88.1% (active).

As to `S=C(NN=C1CC2CC=CC12)NC1CCCCC1` (centres undefined), the inhibition was 1.05% (inactive).

`O=C(Nc1nnc(-c2ccc3c(c2)CCCC3)o1)c1ccc([N+](=O)[O-])s1`: the inhibition was 101% (active).

On to `COC(=O)C(C)Sc1ncnc2c1nnn2-c1ccc(F)cc1` (centres undefined), for which the inhibition is 76.7% (active).

Turning to `COc1ccc(N2CCN(C(=O)CCl)CC2)cc1`, the inhibition was 77.2% (active).

In the case of `O=S(=O)(Nc1nc2ccccc2s1)c1ccc(Cl)s1`, the inhibition is 93.7% (active).

Regarding `CN(C)P(=Nc1ccc([N+](=O)[O-])cc1Br)(N(C)C)C(C)(C)C`, the inhibition is 11% (inactive).

With `Fc1ccc(CNc2ncnc3c2cnn3-c2ccc(F)cc2)cc1`, the inhibition was -7.37% (inactive).

Consider `O=c1[nH]c2ccc(-c3csc(-c4ccc(F)cc4)n3)cc2o1`, for which the inhibition is 39.4% (inactive).

In the case of `O=C(Nc1ccc2c(c1)Cc1ccccc1-2)C1CCCO1` (centres undefined), the inhibition was 81.9% (active).

Turning to `O=C(Cn1ncc(Cl)c(Cl)c1=O)Nc1ccc2ccccc2c1`, the inhibition is 11% (inactive).

For `N#Cc1ccc(CSc2nnc(-c3ccccc3)o2)cc1`, the inhibition was -28.8% (inactive).

`Cc1ccc(OCc2cc(C(=O)NCCc3ccc(C(F)(F)F)cc3)no2)cn1`: the inhibition was 68.3% (active).

Consider `COc1ccc(N2C(=O)C3N=NN(Cc4cccc(C)c4)C3C2=O)cc1Cl` (centres undefined), for which the inhibition was 79.6% (active).

In the case of `CN1N=C(c2ccc(F)c(F)c2)CSC1=NCc1ccccc1`, the inhibition was 18.9% (inactive).

For `O=C(Cc1ccc(Cl)cc1)NCCSc1ncc(-c2ccccc2)[nH]1`, the inhibition is 60.9% (active).

Regarding `CN(Cc1ccc(C#N)cc1)C(=O)CCc1ccc(C(C)(C)C)cc1`, the inhibition was 74.3% (active).

For the compound `CN(C)c1ccc(-c2nc(-c3cc4c5c(c3)CC(=O)N5CCC4)cs2)cc1`, the inhibition was -34.5% (inactive).

Turning to `Clc1ccc2nc(NN=Cc3ccccn3)nc(-c3ccccc3)c2c1`, the inhibition was 92.1% (active).

For `Cc1nnc(N2C(=N)S/C(=C\c3c(-c4ccccc4)n(C)c4ccccc34)C2=O)s1`, the inhibition was 23.3% (inactive).

With `O=C(NCC(=O)N1CCN(Cc2ccc(OC(F)(F)F)cc2)CC1)c1ccco1`, the inhibition was 94.3% (active).

`FC(F)(F)c1ccnc(NCC2COc3ccccc3O2)n1` (centres undefined): the inhibition was 96.6% (active).

As to `Cc1ccc(NC(=O)C(C)OC(=O)c2cccc(C)c2C)cc1` (centres undefined), the inhibition is 18.8% (inactive).

As to `O=C(NC1CCC(c2ccccc2)CC1)c1n[nH]c2ccccc12` (centres undefined), the inhibition was 25.1% (inactive).

With `COc1cccc(C(=O)Nc2cc(-c3ccco3)nn2-c2nc(C)c(C)c(=O)[nH]2)c1OC`, the inhibition was 98.4% (active).

As for `O=C(Oc1ccccc1C(=O)O)c1ccccc1O`, the inhibition entry is “inactive”.

For `Cc1ccc(-c2c(C)nn3c(NCC(C)C)cc(C)nc23)cc1`, the inhibition was 47.5% (inactive).

Consider `COc1ccc(N(C)S(=O)(=O)c2ccc(OC)c(N3CCN(C(=O)C4CCC4)CC3)c2)cc1`, for which the inhibition was -12.6% (inactive).

On to `FC(F)Oc1ccc(N=C2SCC3CCCCN23)cc1` (centres undefined), for which the inhibition is 82.4% (active).

Turning to `OCC#CCSc1ncnn1-c1ccccc1`, the inhibition was -60.2% (inactive).

Turning to `Fc1cccc(-c2cnnc(N[C@@H]3C[C@H]3c3ccccc3)n2)c1`, the inhibition was 19.2% (inactive).

Consider `CC(C)c1cc(=O)[nH]c(-n2nc(-c3cccs3)cc2NC(=O)CCc2ccccc2)n1`, for which the inhibition was 19.2% (inactive).

Regarding `O=C(CSc1nn(-c2ccc(F)cc2)c(=S)s1)Nc1cc(F)ccc1F`, the inhibition was -1.19% (inactive).

In the case of `Cc1ccc(C)c(C=CC(=O)c2ccc(O)cc2)c1`, the inhibition is 98.6% (active).

As for `COc1ccc(NC(=O)Cc2ccccc2F)cc1Cl`, the inhibition is 14.2% (inactive).

On to `COc1ccc(CN(C)C2CC(=O)N(c3c(C)cccc3C)C2=O)c(OC)c1` (centres undefined), for which the inhibition is 101% (active).

On to `Clc1ccc2c(Oc3cccc(Br)c3)ccnc2c1`, for which the inhibition is 0.33% (inactive).

Consider `Cc1ccc(C(=O)Nc2ccc(CN3CCN(C)CC3)c(C(F)(F)F)c2)cc1C#Cc1cnc2cccnn12`, for which the inhibition was 62.5% (active).

For the compound `BrC12CC3CC(C1)CC(c1nnc(-c4ccco4)o1)(C3)C2`, the inhibition was 23.4% (inactive).

In the case of `CC1=CC(=O)c2c(O)cccc2C1=O`, the inhibition is 102% (active).

In the case of `O=[N+]([O-])c1cc(S(=O)(=O)Nc2cc(Cl)ccc2-n2cncn2)ccc1Cl`, the inhibition was 67.4% (active).

With `Cc1nc(C)c(-c2csc(Nc3cccnc3)n2)s1`, the inhibition was 35.7% (inactive).

On to `Cc1ccc(Nc2nc(-c3ccccc3)nc(Cl)c2N)cc1`, for which the inhibition was 45.9% (inactive).

On to `CC(=NNC(=S)NC(C)C)c1ccc2c(c1)OCCO2`, for which the inhibition is 88.1% (active).

Consider `N#Cc1ccc(NS(=O)(=O)c2ccc(F)cc2)cc1`, for which the inhibition was 77.8% (active).

`O=[N+]([O-])c1ccccc1NCCNc1cccc2ccccc12`: the inhibition is 26% (inactive).

As to `COc1cc(N(C)CCC(O)c2ccccc2)ncn1` (centres undefined), the inhibition was -15.6% (inactive).

With `CC(C)(C)c1cc2nc(C(=O)O)cc(-c3ccccc3F)n2n1`, the inhibition is 62.4% (active).

As for `C=CCn1cnc2c(c1=O)c1nc3ccccc3nc1n2CCC(C)C`, the inhibition is 12.7% (inactive).

On to `CCc1c(C)nc(-n2nc(C)cc2NC(=O)/C=C/c2ccc(OC)c(OC)c2)[nH]c1=O`, for which the inhibition was 99.3% (active).

Consider `O=C1c2ccccc2C(=O)c2c1oc1c3c(ccc21)OCN(C1CCCC1)C3`, for which the inhibition is 99.5% (active).

As to `CCCCNC(=S)N(C)N=Cc1ccc(C)s1`, the inhibition was -20.6% (inactive).

Turning to `O=C(O)CC1(CC(=O)Nc2cc(C(F)(F)F)cc(C(F)(F)F)c2)CCCCC1`, the inhibition was 88.4% (active).

For the compound `CC(=NNc1ncnc2sc(C)c(C)c12)c1ccc(Cl)s1`, the inhibition was 47.1% (inactive).

With `CNc1cc(C)nc(NCc2cc(C)cc3c(C)c(C)[nH]c23)n1`, the inhibition was 41.1% (inactive).

For `COc1ccc(-c2csc(C(O)c3cccc(Cl)c3)n2)cn1` (centres undefined), the inhibition is 40.1% (inactive).

As to `CC(Sc1n[nH]c(-c2ccc(Cl)cc2)n1)C(=O)NCc1ccco1` (centres undefined), the inhibition was 42% (inactive).

Consider `CC(C)(C)C(=O)C=c1[nH]c(=O)c(=Cc2c(F)c(F)c(F)c(F)c2F)s1`, for which the inhibition was 101% (active).

`Cc1cc(C(=O)N2CC=C(c3ccc(O)cc3)CC2)c(C)o1`: the inhibition was 15.5% (inactive).

As for `Cc1nn(CC(O)COc2ccc3c(c2)CCC3)c(C)c1C` (centres undefined), the inhibition was 74.7% (active).

Values taken from PubChem BioAssay AID1259343 (VanderVen Lab, College of Veterinary Medicine, Cornell …, 2017).
